KLF5 inh = suppresses KLF5 promoter-driven expression; inhibition, % at 5 µM; 0.23% of 290,000 active; DLD-1 KLF5 promoter-luciferase reporter, luminescence;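 active = inhibition above a per-plate limit of that plate's mean compound inhibition plus 3 SD, cut at about 60% in these data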;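 also: higher means less KLF5 promoter-driven luciferase light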
Ba/F3 V617F tox = reduce viability of Ba/F3 cells dependent on JAK2V617F | Ba/F3 EpoR-JAK2V617F viability, ATP luminescence | inhibition, % at 5.6 µM | 1.1% of 220,000 active | AID 1446;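 active = inhibition above the campaign mean plus 3 SD over all tested compounds, cut at about 24% in these data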;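 also: cytokine-independent growth of Ba/F3 cells driven by EpoR plus mutant JAK2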
APP transl inh = APP translation inhibition; SH-SY5Y APP 5'UTR-luciferase reporter, luminescence; inhibition, % at 2 µM; 0.82% of 190,000 active;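 active = inhibition above a set limit, derived from the sample mean plus 3 SD, cut at about 45% in these data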
BaF3 parental = parental Ba/F3 viability inhibition as JAK2V617F counter-screen | CellTiter-Glo ATP luminescence | inhibition, % at 5.6 µM | 1.1% of 220,000 active;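 active = inhibition above a per-campaign cutoff, the mean inhibition of all tested compounds plus 3 SD, cut at about 27% in these data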
IEC-6 cytotox = IEC-6 cytotoxicity, counter-screen for KLF5 inhibitors. luminescence viability. inhibition, % at 5 µM. 0.78% of 290,000 active; in the data active = inhibition above about 22%
Each line names hits and unclear results; the compound was inactive in the other large screens. In the library only some 1.9% were active in any assay of this set; here they are far more common.

CCCCC(=O)NC(=S)Nc1ccccc1C(=O)Nc1ccccc1	none
CC1(C)Cc2c(sc(NC(=O)c3ccc(S(=O)(=O)N4CCCCCC4)cc3)c2C#N)C(C)(C)N1	none (no result: Ba/F3 V617F tox, APP transl inh, BaF3 parental)
CCCCNCC#CCOc1cc(C)ccc1C(C)C	none
COc1cccc(C(=O)Nc2ccccc2)c1	none
Cc1nc(=O)c(-c2ccccc2)c(C)n1Cc1ccccc1	APP transl inh 48
COc1ccc(-c2c[n+]3c(n2-c2ccccc2)CCCCC3)cc1	Ba/F3 V617F tox 76, BaF3 parental 64
COC(=O)Cn1c2ccc(Cl)cc2c2nc(C)sc21	none (no result: APP transl inh)
CC(OC(=O)c1cccc(S(=O)(=O)N2CCCC2)c1)C(=O)c1ccccc1 (stereo unspecified)	none (no result: Ba/F3 V617F tox, APP transl inh, BaF3 parental)
CCN(c1ccccc1)S(=O)(=O)c1ccc(NC(=O)c2ccco2)cc1	none
COc1ccccc1NC(=O)N1C2CCCC1CC(NC(=O)c1ccccc1)C2 (stereo unspecified)	none
Clc1ccc2c(NCc3cccs3)ncnc2c1	none (no result: Ba/F3 V617F tox, APP transl inh, BaF3 parental)
COc1cc2c(cc1NC(=O)C(C)N1CCN(S(=O)(=O)c3ccc(C)c(C)c3)CC1)oc1ccccc12 (stereo unspecified)	none
O=C(Nc1ccc(Cl)cn1)c1ccc([N+](=O)[O-])o1	APP transl inh 47.4
COc1ccccc1CNC(=O)CNC(=O)c1ccc(Br)o1	none (no result: Ba/F3 V617F tox, APP transl inh, BaF3 parental)
COc1ccc(C(=O)CSc2nnc(-c3ccco3)c(-c3ccco3)n2)cc1	APP transl inh 67
COc1ccc2nc(N/C(N)=N/C(=S)Nc3cccc(C)c3)nc(C)c2c1	none (no result: APP transl inh)
C/C(CCC(C)C)=N\NC(=O)COc1ccccc1-c1ccccc1	APP transl inh 94
Cc1nc(-c2ccccc2)cn(O)c1=O	BaF3 parental 79
CC1CSc2n(-c3cccc(C(F)(F)F)c3)cc(-c3ccccc3)[n+]21 (stereo unspecified)	Ba/F3 V617F tox 56.3, BaF3 parental 83.9
COc1ccc(-c2c[n+]3c(n2-c2ccccc2)SCC3)cc1OC	Ba/F3 V617F tox 46, BaF3 parental 77
CC(=O)c1cn(CC(=O)Nc2c(C)cccc2C)c2ccccc12	Ba/F3 V617F tox 33, BaF3 parental 43
FC(F)Sc1ccc(-n2cc(-c3ccc(Cl)cc3)[n+]3c2CCC3)cc1	Ba/F3 V617F tox 25, BaF3 parental 36
CS(=O)(=O)Nc1cccc(C2=NN(C(=O)c3ccco3)C(c3ccco3)C2)c1 (stereo unspecified)	none (no result: Ba/F3 V617F tox, APP transl inh, BaF3 parental)
CC(C)(C)OC(=O)[C@H]1[C@H](c2ccc([N+](=O)[O-])cc2)C2(C(=O)c3ccccc3C2=O)C2c3ccccc3C=NN21 (stereo partly specified)	none
COc1ccc(-c2cn(-c3ccccc3)c3[n+]2CCS3)cc1	Ba/F3 V617F tox 76, BaF3 parental 67
CCOC(=O)c1c(C)[nH]c2ccc(O)cc12	APP transl inh 50
O=C(NC1CCCc2c1cnn2-c1ccc(F)cc1F)c1ccccc1N1CCOCC1 (stereo unspecified)	none (no result: Ba/F3 V617F tox, APP transl inh, BaF3 parental)
O=C(Cc1ccccc1)Nc1ccc(SC(F)F)cc1	none
Oc1ccc(N=Nc2ccc(Br)cc2)c(O)c1	IEC-6 cytotox 29 (no result: APP transl inh)
Cc1cc(C(=O)N/N=C2\CCCc3ccccc32)c(C)o1	APP transl inh 68
O=C(Nc1ccc(NC(=O)c2cc3ccccc3o2)cc1)c1ccc2c(c1)OCCO2	APP transl inh 67
COC(=O)Nc1nc2ccc(-c3n[nH]c(=O)c4ccccc34)cc2[nH]1	APP transl inh 55.1
O=C(NCC1CCCO1)C1CCCN1C(=O)Nc1ccc(Cl)c(Cl)c1 (stereo unspecified)	none
NC(=O)CC(NC(=O)Cc1cccc2ccccc12)c1ccc(N2CCC(N3CCCC3)CC2)c([N+](=O)[O-])c1 (stereo unspecified)	none (no result: Ba/F3 V617F tox, APP transl inh, BaF3 parental)
CC(C)C(=O)NC(c1ccc(Cl)cc1Cl)c1ccc2cccnc2c1O (stereo unspecified)	KLF5 inh 79 (no result: Ba/F3 V617F tox, APP transl inh, BaF3 parental)
COc1ccc(CNC(=O)C2CCC(CNS(=O)(=O)c3ccc(C)cc3)CC2)cc1 (stereo unspecified)	none (no result: Ba/F3 V617F tox, APP transl inh, BaF3 parental)
O=S(=O)(c1ccc(Br)cc1)N1CCC2(CC1)OCCO2	none (no result: Ba/F3 V617F tox, APP transl inh, BaF3 parental)
CC/C(=N\NC(=O)c1cc(C)nc2ccccc12)c1ccc(C)s1	APP transl inh 76
Cc1ccc(C)c(-n2c3nc(=O)[nH]c(=O)c-3cc3cc([N+](=O)[O-])ccc32)c1	APP transl inh 91, BaF3 parental 56
N#CC1=C(N)Oc2c(ccc3cccnc23)C1c1ccccc1 (stereo unspecified)	Ba/F3 V617F tox 68.8, BaF3 parental 39.1 (no result: APP transl inh)
O=C1NCCCC1C(=O)N1CCN(C(c2ccccc2)c2ccccc2)CC1 (stereo unspecified)	APP transl inh 50.1
COc1ccc2[nH]c(C)c(-c3csc(N)n3)c2c1	none (no result: Ba/F3 V617F tox, APP transl inh, BaF3 parental)
O=C(Cc1ccc(Cl)cc1)NCCc1c[nH]c2ccccc12	none (no result: Ba/F3 V617F tox, APP transl inh, BaF3 parental)
Cc1ccc(N2C(=O)CS/C2=N\C(=S)Nc2ccccc2)cc1	none (no result: APP transl inh)
CCOC(=O)/C(C#N)=N/Nc1c(C)n(C)n(-c2ccccc2)c1=O	none
BrC(=C\c1ccccc1)/C=N/Nc1nc(N2CCOCC2)nc(N2CCOCC2)n1	APP transl inh 63
CC(=O)NC1=NN(C(C)=O)C(C)(c2ccco2)S1 (stereo unspecified)	none
O=[N+]([O-])c1cc(CN2CCN(c3cccc(C(F)(F)F)c3)CC2)c2cccnc2c1O	APP transl inh 65
O=C(C1CCCO1)N1CCN(C(=S)Nc2ccc(F)cc2)CC1 (stereo unspecified)	none
Nc1ccc(Oc2cccc(Oc3ccc(N)cc3)c2)cc1	APP transl inh 49
CCOc1cccc(/C=N/Nc2ccc(S(=O)(=O)N(CC)CC)cn2)c1O	APP transl inh 83
Clc1ccc2c(c1)[C@H]1OCC[C@H]1[C@@H](c1ccco1)N2	none
C#CC[N+](C)(C)C(C#Cc1ccccc1)CC=C (stereo unspecified)	Ba/F3 V617F tox 26, BaF3 parental 48
Cc1ccccc1OCC(=O)N/N=C/c1ccc(N2CCOCC2)o1	none (no result: Ba/F3 V617F tox, APP transl inh, BaF3 parental)
COc1ccc(C2CC(c3c(O)cc(C)oc3=O)=NCCS2)c(OC)c1 (stereo unspecified)	APP transl inh 93
Clc1ccc2nc(-c3ccccn3)c(Nc3ccc4c(c3)OCO4)n2c1	APP transl inh 45.8
Cc1ccc2c(c1)C(=O)C(=O)N2CCOc1ccccc1	Ba/F3 V617F tox 92, APP transl inh 79, BaF3 parental 87, IEC-6 cytotox 91
COc1ccc(N2CC(C(=O)Nc3ncccc3C)CC2=O)cc1 (stereo unspecified)	BaF3 parental 101
COc1ccc(CNC(=O)CCS(=O)(=O)c2cc3c(cc2Cl)NC(=O)CO3)cc1	none (no result: Ba/F3 V617F tox, APP transl inh, BaF3 parental)
O=S(=O)(c1cccc(C(F)(F)F)c1)N1CCCC1c1cccnc1 (stereo unspecified)	BaF3 parental 32 (no result: APP transl inh)
COc1ccccc1NC(=O)/C(C#N)=C/C=C/c1ccco1	APP transl inh 88
Cn1c(-c2ccccc2)c(C(=O)CCl)c2ccccc21	none
CCOC(=O)c1c(C)[nH]c(C(=O)COC(=O)c2ccc(O)cc2)c1C	Ba/F3 V617F tox 38.9, BaF3 parental 40.3 (no result: APP transl inh)
CC(C)(CO)CNC(=O)c1ccc(OC2CCN(C(=O)C3CC3)CC2)cc1	none
Cn1cc(C(=O)c2ccc(Cl)cc2)cc1-c1nc2ccccc2n1C	BaF3 parental 47 (no result: APP transl inh)
CCN(CC)c1ccc(/C=N/NC(=O)c2ccco2)cc1	APP transl inh 49
CCCN(CC(=O)Nc1ccc(Cl)cc1Cl)C(=O)c1ccc(=O)[nH]c1	none (no result: Ba/F3 V617F tox, APP transl inh, BaF3 parental)
Oc1ccccc1-c1csc(-c2ccccc2)n1	none
O=c1[nH]c(/C=C/c2cccc3ccccc23)nc2ccccc12	none
O=C(Nc1nc(-c2ccccn2)cs1)c1ncc(Cl)c(Cl)c1Cl	none
CCOC(=O)c1[nH]c(C)c(C(=O)OCC(=O)N2CCc3ccccc32)c1C	APP transl inh 45.8
Cc1ccc(OS(=O)(=O)c2c(C)nn(C)c2Cl)c(C)c1	none (no result: Ba/F3 V617F tox, APP transl inh, BaF3 parental)
Cn1nc(-c2ccccc2)cc1NS(=O)(=O)c1ccccc1	none (no result: APP transl inh)

Bioassay records (PubChem)
